Sampled rows, rich in hits. Any-hit rate of the full collection: about 10%.
Luciferase inh – inhibitors of firefly (Photinus pyralis) luciferase; purified P. pyralis luciferase, luminescence, biochemical; Potency, µM (titrated, usually from 115 µM), hits mostly inhibitors; 2.5% of 76,000 active; also: nearly all actives have a fitted effect of over 65% in size
Target sequence (P08659 whole entry, looked up): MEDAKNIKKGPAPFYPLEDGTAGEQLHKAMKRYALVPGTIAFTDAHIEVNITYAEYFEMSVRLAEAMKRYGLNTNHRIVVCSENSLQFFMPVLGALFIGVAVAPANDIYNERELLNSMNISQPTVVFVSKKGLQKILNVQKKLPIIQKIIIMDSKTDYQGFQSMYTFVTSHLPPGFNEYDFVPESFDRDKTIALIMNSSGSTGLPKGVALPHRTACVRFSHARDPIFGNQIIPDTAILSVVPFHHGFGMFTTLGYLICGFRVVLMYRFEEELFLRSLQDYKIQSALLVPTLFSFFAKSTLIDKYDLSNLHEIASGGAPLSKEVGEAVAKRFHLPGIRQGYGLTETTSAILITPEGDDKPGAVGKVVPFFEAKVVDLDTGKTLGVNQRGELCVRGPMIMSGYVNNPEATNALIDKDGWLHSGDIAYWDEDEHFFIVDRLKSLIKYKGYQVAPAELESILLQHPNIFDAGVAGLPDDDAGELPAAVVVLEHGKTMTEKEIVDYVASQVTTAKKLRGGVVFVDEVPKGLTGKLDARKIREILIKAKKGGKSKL
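Cell-free enzyme assay, 10nM P. pyralis luciferase, luciferin and ATP each at 10uM. Inhibition profiled over a 6-point titration, read as luminescence.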
NPR1 antag – blocks ANP-stimulated signaling of human Npr1 receptor; AID 1347048; P16066; 1.6% of 76,000 active; HEK293 hNpr1 GloSensor cGMP, ANP-stimulated luminescence; Potency, µM (highest dose often 46.3 µM), for inactives: at the top dose activity change, negative = inhibition, usual class: inhibitors; calls by dose curve; also: nearly all actives have a fitted effect of over 60% in size
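HEK293 cells stably expressing human Npr1 and cGMP GloSensor pGS-40F, loaded 2 h with 2% GloSensor reagent, given compound 30 min at room temperature. Luminescence read before and 20 min after 0.1 nM hNppA.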
NIH3T3 tox – NIH 3T3 cell cytotoxicity; AID 1345082; NIH 3T3 viability, CellTiter-Glo ATP luminescence, 48-72 h; 4.3% of 94,000 active; Potency, µM (doses to about 96.7 µM), inactives show top-dose activity change, negative = cytotoxicity, usual class: inhibitors; also: nearly all actives have a fitted effect of over 55% in size
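ATP-dependent luminescence (CellTiter-Glo) served as the viability signal for NIH 3T3 cells treated with compound for 48 or 72 hr at 37 °C.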
HEK293 tox – kills HEK 293 cells. HEK 293 viability, ATP luminescence (CellTiter-Glo), 48-72 h. Potency, µM (series often up to 115 µM), for inactives: at the top dose activity change, negative = cytotoxicity, usual class: inhibitors. 6.6% of 94,000 active. AID 1345083; also: nearly all actives have a fitted effect of over 60% in size
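HEK 293 seeded at 250 cells/well receive compound via pintool. After 48 or 72 hr at 37 degree Celsius, 5% CO2 and 95% humidity, CellTiter-Glo is dispensed and luminescence read following 10 min at room temperature.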
GPT2 inhibitor – GPT2 alanine aminotransferase inhibition; Q8TD30; Recombinant GPT2, coupled pyruvate oxidase/HRP Amplex Red fluorescence; Potency, µM (series often up to 57.7 µM), for the others: top-dose activity change, negative = inhibition, usual class: inhibitors; 0.25% of 100,000 active; AID 1671188; also: nearly all actives have a fitted effect of over 60% in size
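GPT2 10ng/uL, a-KG 250uM, L-Ala 2mM, HEPES pH7.5 + 0.0001% Tween; 30 min RT. Then Amplex mix (PO/HRP/ThPP), 30 min RT dark, fluorescence. AOA 50uM used as positive control.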
Active calls of the source: *; i = inactive; ? = inconclusive; · = no result given; [ ] = remark or other dose. Unless noted, calls follow the shape of the dose curve; as a rule, active = well fitted curve in the direction sought with a large enough effect; inconclusive = small, poorly fitted or top-dose-only effect, or another doubt; inactive = no such curve, though single readings can be large; an effect the other way counts as inactive or inconclusive. % is scaled to controls: 0 for no effect and ±100 for the full control effect; potency is read from the fitted curve at half-maximal effect.

SMILES | Luciferase inh | NPR1 antag | NIH3T3 tox | HEK293 tox | GPT2 inhibitor
COc1ccc(OC)c(S(=O)(=O)N[C@H]2CO[C@H]3[C@@H]2OC[C@H]3OC(=O)Nc2ccc(C(C)=O)cc2)c1 | i | 0% | i | 3% | -3%
CN1CCN(Cc2nc(C3(O)CCN(Cc4ccccc4)CC3)cs2)CC1 | i | 3%[70.6 µM] | ? | ? | 1%[88.5 µM]
O=C1CCN(CC(O)Cc2ccccc2)c2ccccc2CCN1Cc1ccccc1 (configuration not stated) | · | · | ? | ? | -18%[27.3 µM]
CN(CC1CCOCC1)C(=O)CCCc1ccccc1 | 40µM* | -1% | -5% | 2% | i
CC1(C)[C@H]2CC[C@@H](CNC(=O)c3ccc4ccccc4n3)[C@@H]1C2 | i | 0%[70.6 µM] | 89µM* | ? | -10%[88.5 µM]
Cn1nc(-c2ccncc2)cc1NC(=O)c1ccc(Cl)cc1 | · | · | ? | ? | -7%[88.5 µM]
COc1ccc(CN2CCC3(Cc4ccccc4NC3=O)C2)cc1 (configuration not stated) | i | -27%[70.6 µM] | ? | ? | -1%[88.5 µM]
CC(C)CN1C(=O)CCc2cc(NC(=O)c3ccc(N(C)C)cc3)ccc21 | ? | -29% | ? | 28µM* | -9%
Cc1cccc(-c2cccc(CN3CCC(N[S+](=O)([O-])c4cccc(C(F)(F)F)c4)CC3)c2)c1 | · | · | 11µM* | ? | -12%
Cc1cccc(C)c1-c1nnc2ccc(C(=O)NCc3cccs3)cn12 | · | · | -21% | ? | 0%
CN1CC2(CCCN(CC3CC3)C2)c2cc(C(=O)Nc3ccn(C)n3)ccc21 (configuration not stated) | i | 2%[70.6 µM] | -13%[138 µM] | ? | i
CCN1C(=O)CCN(Cc2cn(C)c3ccccc23)CC12CCOCC2 | · | · | ? | 79µM* | i
O=C(NC1CCCN(c2ccnc3ccnn23)C1)c1cccc(Cl)c1 (configuration not stated) | · | · | ? | ? | i
COC[C@@H]1CN(C(=O)c2ccncc2)C[C@H]1c1ccccn1 | · | · | -23% | -6% | -5%
CN(C)CCNC(=O)c1cc(-c2ccccc2F)cc2c1OCCN2Cc1cccnc1 | i | -25%[70.6 µM] | 40µM* | 63µM* | -5%[88.5 µM]
COc1ccc(C(=O)N2CCN(C(=O)c3nc4cccnc4n(C4CC4)c3=O)CC2)cc1 | · | · | -20% | -7% | i
O=C(NCc1ccc2c(c1)OCO2)C1(c2ccc(Cl)cc2)CCOCC1 | · | · | -29% | ? | ·
COc1cc(F)ccc1-c1cc2c(nc1-c1ccccc1)nc(C(=O)NCCN(C)C)n2C | i | -4% | 20µM* | 32µM* | 2%
CN(C)c1cc(=O)c2ccnc(-c3ccccc3F)c2o1 | i | 3%[70.6 µM] | 45µM* | ? | -14%[88.5 µM]
C#CCNC(=O)C1CCCN(c2nccc(Nc3ccccc3F)n2)C1 (configuration not stated) | · | · | ? | ? | -4%
O=C(c1ccnc(-c2ccccc2-c2ccccc2)c1)N1CCCC1 | i | 1% | 35µM* | ? | i
O=C(NCc1ccccc1F)c1nc2cccnc2n(Cc2ccccc2)c1=O | · | · | ? | 79µM* | -12%
O=C(NCC1CC1)c1nc2c(o1)CCN(CCCc1ccccc1)CC2 | ? | 3%[70.6 µM] | -20%[138 µM] | ? | i
O=C(NCc1cccc(C(F)(F)F)c1)c1ccc2nnc(-c3ccc(OC(F)(F)F)cc3)n2c1 | · | · | ? | ? | i
Cc1nn2c(c1-c1ccccc1Oc1ccccc1)N(C(=O)c1cccc(C#N)c1)CCC2 | i | -19%[70.6 µM] | ? | 71µM* | 4%[88.5 µM]
SMILES | Luciferase inh | NPR1 antag | NIH3T3 tox | HEK293 tox | GPT2 inhibitor
O=C(c1nnc(COc2cc(F)cc(F)c2)n1-c1ccccc1)N1CCC[C@@H]1c1nc2ccccc2[nH]1 | i | 0% | 32µM* | ? | 0%
COc1cc(CN(C)C(=O)c2c(C)noc2-c2ccc(C(C)(C)C)cc2)cc(OC)c1OC | i | -20% | ? | 40µM* | -11%
COc1ccc(-c2nccc3c(=O)cc(N4CCN(C)CC4)oc23)cn1 | i | -1%[70.6 µM] | ? | i | 1%[88.5 µM]
COc1cccc(CN2CC[C@H](c3nc4cc(Cl)ccc4o3)C2)c1 | ? | -1%[70.6 µM] | 89µM* | ? | -2%[88.5 µM]
Cc1ccc(-n2cc(CN3CCN4CCCC4C3)c(-c3cccc(C)c3)n2)cc1 (configuration not stated) | ? | -3% | 25µM* | 28µM* | i
Cc1ccc(C2Cn3nnc(C(=O)N4CCC(C(=O)NC5CCCCC5)CC4)c3CO2)cc1 (configuration not stated) | ? | 0% | i | 8% | 1%
c1ccc(Oc2ccccc2-c2cc3c(cn2)CN(Cc2ccncc2)CCN3)cc1 | i | -27%[70.6 µM] | ? | ? | 4%[88.5 µM]
COC(=O)C1=C(C)N=C2SC=C(CC(=O)NCc3ccc(F)cc3)N2C1c1cccc(OC)c1 (configuration not stated) | i | -8% | ? | 40µM* | i
COCc1ncc(C)n1C1CCCN(C(=O)CCn2nc(C)cc2C)C1 (configuration not stated) | · | · | -28% | -4% | -8%
CCOC(=O)[C@H]1C[C@]2(CCCCN(CCOC(C)=O)C2=O)N(C(=O)CC(C)C)[C@H]1c1ccco1 | · | · | -20% | ? | ·
Cc1cc(C)cc(-c2ccc(CN3CCCC3C(=O)NC3CC3)cc2)c1 (configuration not stated) | · | · | ? | 50µM* | 2%
CCOC(=O)c1cccc(NC(=O)N2CC[C@@H](CC(=O)O)[C@@H](CC)C2)c1 | i | 6%[70.6 µM] | -18%[174 µM] | -13%[172 µM] | -6%[88.5 µM]
O=C(Nc1cccc(Br)c1)N1CCC2(CC1)SCC(=O)N2Cc1ccccc1 | i | -9% | 16µM* | 50µM* | -3%
Cc1ccc2c(n1)N(C)[C@H](CO)CCN(C(=O)Nc1ccccc1)C2 | i | -3%[70.6 µM] | -14%[138 µM] | -8%[172 µM] | -1%[88.5 µM]
O=C1NCCCCCCN(Cc2cccc(F)c2)[C@H]2CCC[C@@H]12 | i | -15% | ? | 79µM* | i
COCCN[C@H]1C[C@@H]2c3[nH]c4ccccc4c3C[C@@H](C(=O)OC)N2[C@H](c2ccccc2)C1 | i | -14%[70.6 µM] | 35µM* | 40µM* | 1%[88.5 µM]
COc1ccc2c(c1)CN(CC1CC1)C(=O)CCN2CC(O)C(F)(F)F (configuration not stated) | · | · | ? | -21% | ·
Cc1noc2c(NC3CCN(C)CC3)cc(-c3cccc(C(F)(F)F)c3)nc12 | i | 5%[70.6 µM] | ? | 40µM* | -18%[88.5 µM]
CC1CCC2(CC1)NC(=O)N(CC(=O)Nc1ccc(C(C)C)cc1)C2=O (configuration not stated) | i | 4% | ? | 28µM* | -17%
COc1ccc(Nc2ccnc(N3CCC(C(=O)NCC(F)F)CC3)n2)cc1 | · | · | ? | ? | 1%

From PubChem
